Consider 91 molecules from PMC4336329 (PLoS ONE, 2015).

Structures are written as SMILES. In all, about 310,000 compounds went through this assay and about 14,000 (4.5%) showed an effect of 50% or more. Effects have a minus sign here. The full list was thinned out, with strong results kept by preference.
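Also: peak tail current of the secondary pulse compared with the same well before compound.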

Chain of human ether-à-go-go-related gene (hERG) potassium channel (Q12809 whole entry, looked up): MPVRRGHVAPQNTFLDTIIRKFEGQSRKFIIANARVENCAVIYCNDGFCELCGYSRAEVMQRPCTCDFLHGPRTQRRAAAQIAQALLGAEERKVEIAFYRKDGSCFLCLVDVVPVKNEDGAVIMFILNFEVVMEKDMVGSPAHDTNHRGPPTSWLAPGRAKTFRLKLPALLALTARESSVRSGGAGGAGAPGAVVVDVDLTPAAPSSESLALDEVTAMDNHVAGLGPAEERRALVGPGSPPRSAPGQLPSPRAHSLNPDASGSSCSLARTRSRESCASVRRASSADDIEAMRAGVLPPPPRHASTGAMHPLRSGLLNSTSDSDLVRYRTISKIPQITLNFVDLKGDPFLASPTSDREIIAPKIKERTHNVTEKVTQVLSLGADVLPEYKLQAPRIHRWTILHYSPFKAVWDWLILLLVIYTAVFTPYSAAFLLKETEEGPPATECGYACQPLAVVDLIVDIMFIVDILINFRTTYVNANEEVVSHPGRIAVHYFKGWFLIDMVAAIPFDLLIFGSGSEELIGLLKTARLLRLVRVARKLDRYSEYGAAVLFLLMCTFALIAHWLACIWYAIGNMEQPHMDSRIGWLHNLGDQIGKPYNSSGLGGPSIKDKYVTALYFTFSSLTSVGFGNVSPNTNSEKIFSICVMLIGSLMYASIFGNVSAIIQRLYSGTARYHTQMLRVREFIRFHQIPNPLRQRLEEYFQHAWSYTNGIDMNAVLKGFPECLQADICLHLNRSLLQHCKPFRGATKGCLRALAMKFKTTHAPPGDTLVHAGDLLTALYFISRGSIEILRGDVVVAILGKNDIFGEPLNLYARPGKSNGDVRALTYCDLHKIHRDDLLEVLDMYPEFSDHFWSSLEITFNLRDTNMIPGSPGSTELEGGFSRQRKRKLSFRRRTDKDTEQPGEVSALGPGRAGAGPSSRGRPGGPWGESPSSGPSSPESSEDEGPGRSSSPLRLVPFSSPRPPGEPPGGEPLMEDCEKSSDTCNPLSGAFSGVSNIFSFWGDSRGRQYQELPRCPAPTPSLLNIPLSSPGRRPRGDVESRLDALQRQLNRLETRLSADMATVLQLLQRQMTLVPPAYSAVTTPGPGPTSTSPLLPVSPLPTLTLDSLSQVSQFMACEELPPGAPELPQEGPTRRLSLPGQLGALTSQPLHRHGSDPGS

The assay has as its target human ether-à-go-go-related gene (hERG) potassium channel (human, UniProt Q12809). The assay is described as follows: primary screen, population patch clamp on CHO cells stably expressing hERG; higher = less effect of the substance.
With `CCOC(=O)c1c(C)nsc1NC(=O)C1CCCCC1`, the “hERG current change (%, negative = inhibition) at 10uM” value was 17.3%.
Next, `c1ccc(CN2CCC(N3CCN(Cc4ccc5c(c4)OCO5)CC3)CC2)cc1`: -39.8%; `CCOC(=O)c1c(C)n(-c2ccccc2)c2ccc(O)c(CN(C)C)c12.Cl`: -30.7%; `COc1ccc2c(c1)nc(SCC(=O)C(C)(C)C)n2C`: -2.82%.
Next, `O=C(CCNC(=O)c1ccco1)Nc1ccccc1OC(F)F`: 10.4%.
To `Cc1nn(-c2nc3ccccc3[nH]2)c(N)c1-c1ccccc1` belongs 0.295%; to `CCOc1ccccc1C(=O)NC(C)c1ccc(-n2ccnc2)cc1` (stereo not shown), -57.5%; to `Cc1ccc2c(CN3CCN(Cc4ccccc4)CC3)cc(=O)oc2c1C`, -55.3%.
For `Cc1ccc(-n2c(=O)cc(NCc3cccnc3)[nH]c2=O)cc1`, the “hERG current change (%, negative = inhibition) at 10uM” value was -65.5%.
Next, `CCn1c(=O)cc(SCC(=O)NCCCN2CCC(C)CC2)c2ccccc21`: -13%; `O=C1C2CCCN2C(c2ccccc2)N1c1nccs1` (stereo not shown): 17.7%.
To `COc1cccc(C2c3[nH]c4ccccc4c3CCN2Cc2ncc[nH]2)c1` (stereo not shown) belongs -49.4%; to `OCCCn1c(C2CCCN2c2nc(-c3ccc(F)cc3)cs2)nc2cc(C(F)(F)F)ccc21` (stereo not shown), -21%; to `Cc1ccc2c(c1)CC1(CN2C)C(=O)NC(=O)N(CCc2ccccc2)C1=O` (stereo not shown), -15.2%.
In the case of `O=C(CC1C(=O)NCCN1Cc1ccccc1C(F)(F)F)NCCN1CCCCC1=O` (stereo not shown), the “hERG current change (%, negative = inhibition) at 10uM” value is 16.9%.
Next, `CCCCNC(=O)N1CCN(c2ncccn2)CC1`: 3.43%.
Next, `O=C(c1cccs1)N1CCN(Cc2ccc3c(c2)OCO3)CC1`: -15.7%.
To `O=C1COc2ccc(C(=O)c3ccccc3C(=O)NCc3ccccc3)cc2N1` belongs -5.41%; to `CCCCCN1C=CC(=C2C(=O)c3ccccc3C2=O)C=C1`, -61%.
Turning to `NC(=O)NC(CC(=O)NCCc1ccc(S(N)(=O)=O)cc1)c1ccccc1Cl` (stereo not shown), the “hERG current change (%, negative = inhibition) at 10uM” value turned out to be 6.81%.
Next, `O=C(COC(=O)c1cccc(Oc2ccccc2)c1)NCc1ccco1`: 3.19%; `CCC(OCC(O)CN1CCCCC1)c1ccccc1.Cl` (stereo not shown): 16.9%; `COc1ccc(C[C@H]2CN3C(=NC[C@@H]3Cc3ccc(O)cc3)N2C[C@H](C)NC(=O)c2ccc(C)c(Br)c2)cc1`: -77.9%.
To `O=C(NC(Cc1ccccc1)c1ccc2c(c1)OCCCO2)c1ccccc1` (stereo not shown) belongs 19.1%; to `O=C(NCC(c1cccnc1)N1CCN(c2ccccc2)CC1)c1ccc2c(c1)OCO2` (stereo not shown), -26.5%.
To `O=C(CSc1nc2ccc(Cl)cc2[nH]1)N1CCN(C(=O)c2ccco2)CC1` belongs -56.1%; to `COc1ccc(NC(=S)Nc2ccccn2)cc1`, 13.5%.
Regarding `CCN1CCCC1CNC(=O)c1cc2c(=O)n(C)c3ccccc3c2n1C` (stereo not shown), the “hERG current change (%, negative = inhibition) at 10uM” value was -18.5%.
Next, `O=C(CS(=O)(=O)c1ccc(F)cc1)N1CCN(c2ccccc2)CC1`: -42.4%.
Next, `CCN(CC)C(=O)C1CCCN(C(=O)Nc2ccc(NC(=O)N3CCCC(C(=O)N(CC)CC)C3)cc2)C1` (stereo not shown): -11.5%.
`C=Cn1c(C(=O)O)ccc1-c1ccc(CC)cc1`: the “hERG current change (%, negative = inhibition) at 10uM” value amounted to -5.29%.
To `Clc1ccc2oc(SCc3cccnc3)nc2c1` belongs -16.2%; to `COc1ccc(OC)c(Nc2nc(NCCO)c3ccccc3n2)c1.Cl`, -44.4%; to `CCOc1ccc(N(CC(=O)Nc2cccc(Br)c2)S(C)(=O)=O)cc1`, -1.12%.
Next, `Cc1nnc(SCC(=O)N2CCN(S(=O)(=O)c3ccc(Cl)cc3)CC2)n(N)c1=O`: -19%; `CCN(CC(=O)Nc1ccc(NC(C)=O)cc1)C(=O)/C=C/c1cn(-c2ccccc2)nc1-c1ccc(F)cc1`: 5.58%; `C=C1CCN([C@@H](CC(C)C)C(=O)N2CCCC2)S(=O)(=O)c2ccccc21`: -54.7%.
Next, `CCS(=O)(=O)NCC(c1cccnc1)N1CCN(c2ccccc2)CC1` (stereo not shown): -28.1%.
As for `CCc1ccc(NC(=O)CN2CCC(C(=O)c3ccc(OC)cc3)CC2)cc1`, the “hERG current change (%, negative = inhibition) at 10uM” value is -62.8%.
In the case of `CCCCn1cnc2c(c1=O)c1nc3ccccc3nc1n2Cc1ccc2c(c1)OCO2`, the “hERG current change (%, negative = inhibition) at 10uM” value is recorded as 24.1%.
Next, `CCc1ccc(-c2cc3c(=O)n(CC(=O)NCCCN4CCC(Cc5ccccc5)CC4)nc(C)n3n2)cc1`: 2.48%.
To `CSc1nc2c(cc1C#N)CCCCC2` belongs 7.65%; to `CC(C)c1ccc(NC(=O)CSc2nc(=O)n(CCCN3CCOCC3)c3c2CCC3)cc1`, -51.3%; to `O=C1C2(c3ccccc3)CN(CCCO)CC1(c1ccccc1)CN(CCCO)C2`, -50.4%.
Next, `N/C(=N\OC(=O)CSc1ccccc1)c1ccccn1`: 6.31%; `CCC/C(=N\NC(=O)c1cccc(C)c1)c1ccccc1`: 2.17%.
For `Fc1ccc(-c2csc3ncnc(N4CCN(Cc5ccccc5)CC4)c23)cc1`, the “hERG current change (%, negative = inhibition) at 10uM” value was found to be -2.14%.
Next, `CN(CC(=O)N1CCN(c2ccccn2)CC1)S(=O)(=O)c1ccc(Br)cc1`: -54.8%; `Cc1ccc(C)c(NC(=O)NNC(=O)c2ccc3ccccc3c2O)c1`: 11.4%.
Regarding `Cc1ccc(-c2csnn2)cc1`, the “hERG current change (%, negative = inhibition) at 10uM” value is on record as 6.13%.
As to `Cc1cc(C)cc(NC(=S)NCc2ccc3c(c2)OCO3)c1`, the “hERG current change (%, negative = inhibition) at 10uM” value is given as -8.9%.
Next, `CC(C)(C)OC(=O)NCCCCCNC(=O)c1[nH]cnc1C(=O)NC1CCN(C(=O)OC(C)(C)C)CC1`: -78.1%; `CN(C)c1nc(N)c([N+](=O)[O-])c(NCc2ccccc2)n1`: 4.16%.
Consider `COCCn1cnnc1SCC(=O)Nc1sccc1C(N)=O`, for which the “hERG current change (%, negative = inhibition) at 10uM” value was found to be -2.66%.
To `O=C(CCC(=O)N1CCOc2ccccc21)NCCCN1CCN(Cc2ccccc2)CC1` belongs -79.8%; to `CC1CC(C)CN(CCCNC(=O)C2CCCN(c3ncnc4c3nc3n4CCCCC3)C2)C1` (stereo not shown), -14.1%; to `C/C(=N\NC(=S)NC1CCCCC1)c1c(F)cccc1F`, -35%.
To `O=c1cc(-c2ccccc2)[nH]n1-c1nc2ccccc2s1` belongs 14.2%.
To `CCCCCCCNC(=O)C1(CC2CC(c3ccc(Cl)cc3)=NO2)CCN(C(=O)OC(C)(C)C)CC1` (stereo not shown) belongs 21.1%; to `CCn1c(SCC(=O)Nc2nc(C)cs2)nnc1-c1ccoc1C`, -1.96%; to `COCCN(C(=O)CCC(=O)Nc1cc(C)on1)C(C(=O)NC1CCCC1)c1ccccc1C` (stereo not shown), 14.7%.
Consider `COCCCNC(=O)CS(=O)(=O)Cc1nc(-c2cccc(OC)c2)oc1C`, for which the “hERG current change (%, negative = inhibition) at 10uM” value is given as 7.73%.
With `Cc1ccccc1NC(=O)CSc1nc(-c2ccccc2)cc(=O)[nH]1`, the “hERG current change (%, negative = inhibition) at 10uM” value is on record as 24.9%.
To `CCC(C)NCC(O)(c1ccc(Cl)cc1)c1ccc(Cl)cc1` (stereo not shown) belongs -37.7%.
Next, `COc1ccc(N2CC(C(=O)N3CCC4(CC3)CC(=O)c3ccccc3O4)CC2=O)cc1` (stereo not shown): -78.1%; `O=C(c1ccc([N+](=O)[O-])o1)N1CCN(Cc2ccccc2)CC1`: 2.99%; `O=C(CN1CCC(NC(=O)c2ccccc2F)CC1)Nc1ccc2c(c1)OCO2`: -41.7%.
To `COC(=O)C1=CO[C@@H](C)[C@H]2CN3CC[C@]4(C(=O)Nc5ccccc54)[C@@H]3C[C@H]12` belongs 15.5%; to `CC(C)n1c(SCC(=O)Nc2ccccc2N2CCCCC2)nc2c1c(=O)n(C)c(=O)n2C`, -36.7%; to `CCN1CCN(CCCNC(=O)CCC(=O)N2CCOc3ccc(Cl)cc32)CC1`, -5.48%.
With `Br.O=C(CN1C2=NCCCN2c2ccccc21)c1ccc(Br)s1`, the “hERG current change (%, negative = inhibition) at 10uM” value is listed as -67.2%.
On to `O=C(CN1C(=O)c2cccc3cccc1c23)Nc1ccc(S(=O)(=O)N2CCOCC2)cc1`, for which the “hERG current change (%, negative = inhibition) at 10uM” value came to -9.06%.
Next, `Cc1ccc2nc3c(cc(C(=O)NC4CCS(=O)(=O)C4)n3Cc3ccccc3)c(=O)n2c1` (stereo not shown): 19.6%; `COc1cc(/C=C2/SC(=S)N(CCC(=O)Nc3ccccc3)C2=O)cc(OC)c1OC`: 13.8%.
To `O=C(CSc1ccc(Cl)cc1)N1CCN(c2ccc([N+](=O)[O-])cc2Cl)CC1` belongs -59.2%; to `COc1ccc(-c2cc(C(=O)N3CCCC3)c3ccccc3n2)cc1OC`, 5.86%; to `S=c1[nH]nc(-c2ccco2)n1/N=C/c1c(Cl)cccc1Cl`, -10.9%.
Next, `COc1ccc(C(=O)NCC(=O)OCC(=O)Nc2ncc(Cl)cc2Cl)cc1[N+](=O)[O-]`: -37.3%.
Consider `CN(C)CCCN(C(=O)c1ccco1)c1nc2cc3c(cc2s1)OCO3.Cl`, for which the “hERG current change (%, negative = inhibition) at 10uM” value was -43.7%.
To `O=C(Nc1ccnn1C1CCN(Cc2ccc(CO)o2)CC1)c1ccccc1` belongs 1.16%.
With `N#Cc1c(C(F)(F)F)cc(-c2ccccc2)n(N)c1=O`, the “hERG current change (%, negative = inhibition) at 10uM” value amounted to 13.9%.
As for `N#Cc1ccccc1S(=O)(=O)N1CCN(CC(=O)NCC2(N3CCOCC3)CCCCC2)CC1`, the “hERG current change (%, negative = inhibition) at 10uM” value was -27.3%.
Next, `O=C(N/C(=C/C=C/c1ccccc1)C(=O)N1CCCCC1)c1ccc([N+](=O)[O-])cc1`: -72.8%; `CCOC(=O)c1ccc(NC(=O)c2cn(CCC#N)nc2-c2ccc3c(c2)OCCO3)cc1`: -4.59%.
Turning to `COc1ccc(-n2cc(-c3ccccc3)c3c(N4CCN(CCO)CC4)ncnc32)cc1`, the “hERG current change (%, negative = inhibition) at 10uM” value came out at -42%.
Next, `Cc1cc(C)c2sc(N(CCCN(C)C)C(=O)c3ccc(S(=O)(=O)N(C)Cc4ccccc4)cc3)nc2c1.Cl`: -13.5%.
Regarding `CN(CC(=O)Nc1ccccc1Cl)C(=O)COC(=O)c1ccccc1[N+](=O)[O-]`, the “hERG current change (%, negative = inhibition) at 10uM” value is reported as -6.07%.
To `CN(C)CCCN(C(=O)c1ccco1)c1nc(-c2ccc(Cl)cc2)cs1.Cl` belongs -72.5%; to `CCOC(=O)C1CCN(C(=O)c2cn(C)c(=O)c3cc(OC)c(OC)cc23)CC1`, -11.3%.
Next, `CC1CC(Nc2ccccc2)=CC(=O)O1` (stereo not shown): 24.7%; `Cc1ccc(N/C(N)=N/c2nc(C)cc(N3CCCCC3)n2)c(C)c1`: -83%.
